GALK inhibitor: inhibitors of human galactokinase; P51570; Purified GALK, Kinase-Glo residual ATP luminescence; Potency, µM (series often up to 57.5 µM), without a hit: at the highest dose activity change, negative = inhibition, most hits filed as inhibitors; 270,000 compounds, 0.007% hits; AID 1868; also: % is scaled to controls: 0 for no effect and ±100 for the full control effect
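Kinase-Glo Plus luminescence measured ATP left after a 1 h room-temperature reaction. The reaction used 5 nM GALK, 100 uM galactose and 35 uM ATP at pH 8.0 (20 mM HEPES, 5 mM MgCl2, 60 mM NaCl, 1 mM DTT, 0.01% BSA).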
Nrf2 block: Nrf2 pathway inhibition | A549 ARE-Fluc reporter, luciferase luminescence, 18-24 h | Potency, µM (series often up to 46 µM), for inactives: at the highest dose activity change, negative = inhibition, hits mostly inhibitors | 360,000 compounds, 2.1% hits; also: % is scaled to controls: 0 for no effect and ±100 for the full control effect; nearly all actives have a fitted effect of over 60% in size
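Cells were seeded and rested 2 h, then exposed to compounds for 18-24 h. CellTiter-Fluor was read first as a viability measure. BugLite was added 15 min before the final luminescent read of ARE-luciferase activity in A549 cells.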
A549 tox: kills or reduces viability of A549 cells in Nrf2 counter-screen; A549 ARE-Fluc cells, CellTiter-Fluor viability, 18-24 h; Potency, µM (series often up to 46 µM), for inactives: top-dose activity change, negative = cytotoxicity, most hits filed as inhibitors; AID 504648; 390,000 compounds, 0.16% hits; also: % is scaled to controls: 0 for no effect and ±100 for the full control effect
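A549 ARE_Fluc cells in 5% FBS OPTI-MEM were exposed to compounds in concentration-response for 18-24 h at 37 deg C. Viability was read by CellTiter-Fluor fluorescence (Ex 405/Em 525) after 30 min, before the luciferase read.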
TrxR1 substrate: rat thioredoxin reductase 1 substrate activity; Potency, µM (titrated, usually from 114 µM), for inactives: top-dose activity change, negative = substrate turnover; purified TrxR1 substrate turnover, NADPH consumption readout; O89049; 390,000 compounds, 0.01% hits; also: % is scaled to controls: 0 for no effect and ±100 for the full control effect; nearly all actives have a fitted effect of over 50% in size
Target sequence (O89049 whole entry, looked up): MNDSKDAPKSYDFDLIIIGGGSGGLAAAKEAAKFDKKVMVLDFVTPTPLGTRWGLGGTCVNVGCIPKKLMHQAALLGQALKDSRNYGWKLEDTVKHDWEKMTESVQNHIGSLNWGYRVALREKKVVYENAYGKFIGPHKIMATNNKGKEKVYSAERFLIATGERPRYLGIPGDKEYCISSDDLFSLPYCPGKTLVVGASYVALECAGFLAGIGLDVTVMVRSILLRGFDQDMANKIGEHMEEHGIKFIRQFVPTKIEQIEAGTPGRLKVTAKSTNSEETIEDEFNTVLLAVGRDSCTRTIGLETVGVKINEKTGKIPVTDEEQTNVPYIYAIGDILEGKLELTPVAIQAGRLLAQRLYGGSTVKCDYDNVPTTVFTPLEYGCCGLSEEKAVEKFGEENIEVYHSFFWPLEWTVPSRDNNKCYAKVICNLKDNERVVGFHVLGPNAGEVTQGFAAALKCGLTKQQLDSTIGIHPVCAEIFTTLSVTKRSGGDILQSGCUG
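Rat TrxR1, dispensed at 90 nM, was prereduced with 400 uM NADPH (final) for 5 min at ~22 deg C, then incubated with compound 15 min before 400 uM selenite. A first-read NADPH fluorescence drop versus no-compound background flagged substrates.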
TrxR1 inh: inhibitors of rat thioredoxin reductase 1; O89049; recombinant rTrxR1, NADPH fluorescence consumption, selenite substrate; Potency, µM (titrated, usually from 114 µM), for inactives: at the highest dose activity change, negative = inhibition, actives largely listed as inhibitors; 390,000 compounds, 1% hits; AID 588453; also: % is scaled to controls: 0 for no effect and ±100 for the full control effect; nearly all actives have a fitted effect of over 65% in size
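Rat TrxR1 (90 nM in the dispensed reagent) was pre-reduced with 400 uM NADPH for 5 min at room temperature, then incubated with compound for 15 min. After 400 uM selenite was added, NADPH fluorescence (Ex 340/Em 450 nm) was followed for 8 min.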
Nrf2 ARE act: activators of Nrf2 (ARE) signaling | AREc32 ARE-luciferase reporter (MCF7-derived line), luminescence, 24 h | Potency, µM (doses to about 46.1 µM), for inactives: at the top dose activation, actives largely listed as activators | 410,000 compounds, 0.31% hits; also: % of control where 0% means no effect; nearly all actives have a fitted effect of over 65% in size
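AREc32_Fluc, 1000 cells/well, OPTI-MEM + 5% FBS, o/n 37 deg C 5% CO2; 23 nL cpd by pin tool, 24 hr; Steady-Glo 30 min RT, luminescence.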
Active calls of the source: *; ? = inconclusive; . = no result given; [ ] = remark or other dose. In the library only some 3% were active in any assay of this set; here they are far more common. Calls follow the shape of the dose curve; as a rule, active = well fitted curve in the direction sought with a large enough effect; inconclusive = small, poorly fitted or top-dose-only effect, or another doubt; inactive = no such curve, though single readings can be large; an effect the other way counts as inactive or inconclusive. Potency is read from the fitted curve at half-maximal effect.

SMILES	GALK inhibitor	Nrf2 block	A549 tox	TrxR1 substrate	TrxR1 inh	Nrf2 ARE act
COc1cc2c(NC3CCN(C)CC3)nc(N3CCCN(C)CC3)nc2cc1OCC1CCCNC1 (stereo not given)	.	.	.	58.2%	31.6µM*	.
c1nc(NCc2ccc3c(c2)OCO3)c2cc(-c3ccc4c(c3)OCCO4)ccc2n1	.	23.1µM*	2.4%	28.9%	33.4%	7.0%
Cc1cccc(N2CCN(CC(=O)Nc3ccccc3[N+](=O)[O-])CC2)c1C	-2.6%	20.6µM*	-11.1%	-5.9%[57.1 µM]	-0.3%	-0.3%
Cc1ccn2cc(-c3ccc(C)c(NS(=O)(=O)c4ccc(Cl)cc4)c3)nc2c1	.	?	-23.2%	12.1%	34.2%	-0.2%
Cc1nnc(SCc2ccccc2Cl)c2cc3sccc3n12	.	24.4%	5.3%	-5.6%	19.7%	6.8%
CCOC(=O)c1cc(-c2ccc(F)cc2)n(CC(=O)NC2CCCCC2)c1C	.	.	-1.0%	0.0%[57.1 µM]	33.3%[57.1 µM]	0.3%
Cc1ccccc1C(=O)NC(=S)Nc1ccc(S(=O)(=O)N2CCOCC2)cc1	-0.2%	13µM*	3.4%	1.0%[57.1 µM]	?	-0.6%
Cc1ccc(C(=O)Nc2cccc(C(F)(F)F)c2)cc1Nc1ccccn1	2.5%	20.6µM*	?	-3.3%	-15.8%	2.3%
Cc1ccc(C)c(N2CCN(c3nc4c(S(=O)(=O)c5ccccc5)nnn4c4ccc(Cl)cc34)CC2)c1	.	?	-10.0%	6.6%	14.5%	-0.8%
COc1ccccc1/C=C/C=C1\Oc2c(ccc(O)c2CN(C)C)C1=O	-2.2%	-5.3%	-13.3%	-25.4%	?	20.0%
COc1ccc2[nH]c3c(N4CCC(O)(c5cccc(C(F)(F)F)c5)CC4)ncnc3c2c1	-0.1%	23.1µM*	?	36.7%	-6.2%	-1.4%
CCN1CCOC(=O)C1CC(=O)Nc1cccc(OC)c1 (stereo not given)	.	1.4%	3.6%	12.8%	?	26.2%
CC(NC(=O)COC(=O)CCc1ccccc1)c1ccccc1 (stereo not given)	2.3%	?	23.1µM*	1.4%[57.1 µM]	6.0%[57.1 µM]	0.5%
COc1cc(NC(=O)CC2C(=O)N(c3cccc(C)c3)C(=O)N2Cc2ccc(F)cc2)cc(OC)c1 (stereo not given)	.	16.6%	-14.8%	4.0%	35.9%	0.6%
COc1ccc(C2Nc3cccc4cccc(c34)N2)cc1Br	3.9%	7.9%	-0.2%	0.1%	?	20.0%
CCc1cccc(CC)c1NC(=O)C1SC(=Nc2ccccc2C)C(c2nc3ccccc3s2)=C1N (stereo not given)	1.3%	14.6µM*	-21.8%	0.0%	-3.2%	0.7%
CCCn1c(CN2CCN(c3cccc(Cl)c3)CC2)nc2c1c(=O)n(C)c(=O)n2C	1.2%	18.4µM*	-25.9%	1.1%[57.1 µM]	3.6%[57.1 µM]	-0.4%
CSc1ccc(C2NN=C(c3ccccc3)S2)cc1 (stereo not given)	.	?	-0.9%	17.9%	24.3%	5.01µM*
NS(=O)(=O)c1ccc(NC(=O)COC(=O)C2(c3ccccc3F)CCCC2)cc1	.	20.6µM*	?	-2.4%	9.6%	0.4%
C/C=C/C=C/C(=O)N1CC2(CC(c3cccc(NC(=O)CCCCC)c3)=NO2)C[C@H]1C(N)=O (stereo not given in full)	3.4%	20.5%	-3.1%	0.0%	28.2µM*	-0.8%
COC(=O)c1ccc2c(=O)n(CCCCCC(=O)N3CCN(c4ccc(Cl)cc4)CC3)c(=O)[nH]c2c1	.	.	10.6%	9.6%[57.1 µM]	18.7%[57.1 µM]	3.7%
O=C(COC(=O)c1cnc(Cl)c(Cl)c1)Nc1cccc(S(=O)(=O)N2CCOCC2)c1	.	2.9%	-4.3%	0.6%	-4.9%	3.3%
CCOC(=O)c1ccc(-n2c(CCC(=O)O)ccc2-c2ccccc2)cc1O	.	-13.4%	-1.1%	1.8%	50.1µM*	21.8%
COCc1cc(=O)n2[nH]cc(-c3ccccc3)c2n1	5.2%	4.9%	-3.5%	54.1%[57.1 µM]	-11.2%	1.9%
COc1ccccc1N1CCN(C(=S)Nc2ccc(S(=O)(=O)N3CCOCC3)cc2)CC1	-2.3%	?	-18.4%	4.1%[57.1 µM]	21.7%[57.1 µM]	3.1%
SMILES	GALK inhibitor	Nrf2 block	A549 tox	TrxR1 substrate	TrxR1 inh	Nrf2 ARE act
COc1ccc(CC2(C)OC(c3ccc(Cl)cc3)=NN2C(C)=O)cc1 (stereo not given)	.	?	-1.1%	39.1%[57.1 µM]	6.3%[57.1 µM]	0.1%
Cc1nc(Cl)c(C(=O)NCc2ccccc2)c(C)c1Cl	4.2%	?	8.4%	5.7%[57.1 µM]	14.3%	2.3%
COc1ccc(NC(=O)c2cccc(OC(=S)N3CCOCC3)c2)cc1	-1.6%	?	3.6%	-7.7%	-0.6%	3.7%
Cc1coc2c(C)c3oc(=O)c(CC(=O)N4CCCCC4)c(C)c3cc12	.	23.0%	-4.3%	1.3%	7.4%	-0.7%
Clc1ccc(-c2nnc(Sc3nc4ccccc4o3)c3ccccc23)cc1	3.3%	18.4µM*	-26.4%	6.4%[57.1 µM]	?	?
CC1CCc2c(cc(-c3ccccc3)n2-c2ccc(C(=O)NC(C)C)cc2)C1 (stereo not given)	.	?	?	0.3%	15.6%	2.82µM*
O=C(Nc1ccc(Br)cc1)c1cccc(OC(=S)N2CCOCC2)c1	-2.9%	16.4µM*	-15.2%	-8.8%	16.5%[0.457 µM]	3.2%
CC(=O)c1ccc(OCC(O)CN2CCN(S(=O)(=O)c3c(C)c(C)cc(C)c3C)CC2)cc1 (stereo not given)	-2.0%	25.9µM*	?	4.8%	?	3.1%
COC(CN(C(=O)CCl)C(C(=O)NC1CCCCC1)c1ccc(Cl)cc1)OC (stereo not given)	1.1%	1.8%	-1.3%	-10.3%	35.5µM*	16.8%
O=C(CSCc1cnn(-c2ccccc2)c1-n1cccc1)NCc1cccc(Cl)c1	.	?	-1.7%	1.7%	-2.4%	-0.7%
NNC(=O)CN1CCN(c2ncc(C(F)(F)F)cc2Cl)CC1	1.1%	-28.6%	-0.9%	4.7%[57.1 µM]	14.0%[57.1 µM]	0.4%
Cc1ccccc1Cn1nnc2c(=O)[nH]c(C3CCN(C(=O)c4ccccc4)CC3)nc21	.	21.1%	-13.6%	0.6%	6.5%	2.3%
Cc1cc2cc(CNC(=O)c3ccc(Br)o3)ccc2n1C	2.3%	3.8%	-8.0%	10.0%[57.1 µM]	8.91µM*	0.1%
CC(/C=C(\NC(=O)c1ccccc1)C(=O)N=Nc1c(O)[nH]c2ccc(C)cc12)=C\c1ccccc1	-4.8%	.	?	6.5%[57.1 µM]	7.5%[57.1 µM]	8.91µM*
Clc1ccsc1-c1ccc2ccccc2n1	0.6%	?	-2.7%	7.8%	-3.6%	10µM*
CCCc1ccc(-c2cc(C(=O)N/N=C/c3ccc([N+](=O)[O-])o3)c3ccccc3n2)cc1	1.2%	10.3µM*	-20.8%	-9.2%	-0.4%	17.2%
CN(C)c1ccc(/C=C2\C(=O)/C(=C/c3ccc(N(C)C)cc3)c3ccccc32)cc1	.	.	.	-8.4%	?	.
CCC(COC)Oc1cc(NCc2ccccc2)c2ncn(C(C)C)c2c1 (stereo not given)	.	18.4µM*	?	-19.2%	?	-5.0%
CC(=O)c1ccc(NC(=O)COc2ccccc2-c2nc(-c3ccc(C)cc3)no2)cc1	.	25.9µM*	-17.2%	-5.1%	1.3%	6.3%
O=S(=O)(c1ccc(Br)cc1)c1cnc2ccccc2n1	9.4%	-3.8%	0.1%	-2.0%	?	23.1%

Assay outcomes: PubChem BioAssay, National Center for Advancing Translational Sciences (NCATS)
